# PfHsp90 set2: inhibits growth of yeast expressing Plasmodium falciparum Hsp90 | S. cerevisiae expressing PfHsp90, BacTiter-Glo ATP, 48 h; yeast lacking PDR1 and PDR3 efflux regulators | inhibition, % at 9.4 µM | 310,000 tested, 0.32% active;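 active means every replicate shows inhibition above about 80%, whatever the replicate mean, limit read from the data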
# NALP1 yeast inh: blocks the NALP1 inflammasome reconstituted in yeast | S. cerevisiae NALP1/ASC/caspase-1 growth, X-gal OD620, 72 h | inhibition, % at 10 µM | 280,000 tested, 0.61% active; in the data active means inhibition mostly above about 24%, no sharp cut-off; inactive means mostly below about 32%
# TIM10 inh: growth inhibitors of TIM10 yeast strain | S. cerevisiae TIM10 strain growth, BacTiter-Glo luminescence, 24 h | inhibition, % at 10 µM | 330,000 tested, 1.4% active | AID 463195;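 active means inhibition of 40% or more at the single tested concentration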;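 further: wild-type TIM10 isogenic control strain grown at permissive 25 °C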
# tim23-1 inh: inhibits growth of tim23-1 mutant yeast. S. cerevisiae tim23-1 growth, BacTiter-Glo luminescence, 24 h. inhibition, % at 20 µM. 330,000 tested, 1.3% active. AID 463212;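 active means growth inhibition of the mutant yeast at or above 50%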;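 further: temperature-sensitive mutant grown at 25 °C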
# tim10-1 inh: inhibits growth of tim10-1 mutant yeast | S. cerevisiae tim10-1 ts strain growth, BacTiter-Glo, 24 h | inhibition, % at 20 µM | 330,000 tested, 2.2% active | AID 463190;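 active means inhibition of at least 40%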;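 further: mutant grown at 25 °C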
# SKKanGAS inh: blocks kanamycin growth of S. pyogenes SKKanGAS strain; BacTiter-Glo, 6 h; inhibition, % at 7.5 µM; 300,000 tested, 1.3% active;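 active means mean replicate score, as percent of positive control median, at least 50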;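 further: strain carries kanamycin resistance gene driven by streptokinase promoter and grows in 40 µg/ml kanamycin; loss of luminescence reflects streptokinase promoter inhibition or plain growth inhibition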
# tim10-1 conf: confirmation of tim10-1 mutant yeast growth inhibitors; shares compounds with tim10-1 inh; S. cerevisiae tim10-1 ts strain growth, BacTiter-Glo, 24 h; inhibition, % at 20 µM; 7,400 tested, 56% active;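 active means inhibition of yeast growth at or above a set limit in either of two repeat tests at 20 µM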;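 further: tim10-1 mutant grown at permissive 25 °C to find synthetic lethal compounds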
# Hits are given with their value; – = inactive; · = not tested or not shown. A selection: hits, their analogues and other compounds. The true share with any hit is near 4.8%.
SMILES,PfHsp90 set2,NALP1 yeast inh,TIM10 inh,tim23-1 inh,tim10-1 inh,SKKanGAS inh,tim10-1 conf
O=C(O)Cc1coc2ccc3ccccc3c12,·,–,–,–,44,–,48
CCC(C)c1ccc(NC(=O)Nc2cccnc2)cc1 (stereo not given),–,–,–,–,43.3,–,33.5
O=C(CNc1cccc2ccccc12)N/N=C/C(Br)=C/c1ccccc1,–,–,–,–,41,–,31
COCCN1C=C2C(=O)C(C)(OC(=O)CCC(=O)OC)C(=O)C(Br)=C2C=C1c1ccc(OC)cc1 (stereo not given),–,·,–,–,–,–,·
COc1ccc(/C=C/C(=O)c2nc3ccccc3n2CC(=O)c2ccc(OC)cc2)cc1,–,–,–,–,41,–,37
Cc1c(C(=O)NCCSc2ccc(Cl)cc2)cccc1[N+](=O)[O-],–,–,–,–,41,–,37
Nc1c(-c2ccc(Cl)cc2)cnc2c(-c3ccc(F)cc3)cnn12,–,–,–,–,–,–,·
Cn1c(-c2ccccc2O)cc2ccccc21,–,–,–,–,48,–,29
C=CCNc1sc(C(=O)c2ccccc2)c(N)c1-c1nc2ccccc2s1,·,–,–,–,40.0,–,–
Cc1ccc(S(=O)(=O)c2nc(Nc3ccccc3)sc2Cl)cc1,·,–,·,·,·,–,·
CCCCNC(=O)Nc1nnc(-c2ccc(OCC)cc2)o1,–,–,–,–,–,·,·
CC(C)c1ccc(OCC(=O)NN2C(=O)c3ccccc3C2=O)c(Br)c1,–,–,–,–,–,–,·
CCN(CC(=O)Nc1ccccc1C(F)(F)F)C(=O)c1cc(S(=O)(=O)N(C)C)ccc1N1CCCC1,–,–,–,–,–,–,·
CC(C)c1ccc(S(=O)(=O)/N=C2\C=C(NS(=O)(=O)c3ccccc3)C(=O)c3ccccc32)cc1,–,–,·,·,·,–,·
CCOC(=O)c1ccc(N=c2ssnc2Cl)cc1,–,–,–,–,41,–,40
O=C(N/N=C/c1sc(N2CCOCC2)nc1-c1ccccc1)c1cccc(S(=O)(=O)N2CCOCC2)c1,–,–,–,–,–,–,·
O=C(CCN1CCc2ccccc2C(c2ccccc2)C1)c1ccc2c(c1)OCCO2 (stereo not given),138,70,–,–,56,–,56
CCOc1ccccc1Oc1cn[nH]c1-c1ccc(O)cc1O,–,–,–,–,–,–,·
CCN1C(=O)[C@@H]2[C@H](C1=O)[C@@H]1C(=O)Nc3ccccc3C(=O)N1[C@@H]2c1ccccc1,–,·,–,–,–,–,·
Cc1noc(C)c1C(=O)OCC(=O)NC(=O)NC12CC3CC(CC(C3)C1)C2,·,–,–,–,–,–,·
CC(=O)c1c(C(C)=O)c(C)n(NC(=O)c2ccncc2)c1C,–,–,–,–,–,–,·
Cn1nc(C(=O)N2CCC(C(N)=O)CC2)c2c1-c1ccccc1SC2,–,–,–,–,–,–,·
CCOC(=O)C1CCCc2c1[nH]c1ccc(Cl)cc21 (stereo not given),–,–,–,–,43,–,32
CCOC(=O)c1c(-c2ccccc2)csc1NC(=S)NC,–,–,–,–,42,–,38
Cc1ccc(S(=O)(=O)c2nnn3c2nc(N2CCOCC2)c2ccccc23)c(C)c1,–,–,–,–,–,–,·
SMILES,PfHsp90 set2,NALP1 yeast inh,TIM10 inh,tim23-1 inh,tim10-1 inh,SKKanGAS inh,tim10-1 conf
COc1ccc(CNC2C[C@H]3CCCC(=O)N4CC[C@@H](C2)[C@@H]34)cc1 (stereo not given in full),–,·,–,–,–,·,·
CC(NC(=O)c1ccc(F)cc1)c1ccc2c(c1)CCCC2 (stereo not given),–,–,–,–,–,–,·
O=C(NCCN1C(=O)S/C(=C\c2ccccc2F)C1=O)C1CCCN1C(=O)c1cccs1 (stereo not given),–,–,–,–,–,–,·
O=[N+]([O-])c1cc2c(c3cccnc13)COCO2,–,·,·,·,·,·,·
COc1ccc(N(C(=O)CCl)C(C(=O)NC2CCCCC2)c2cccnc2)cc1 (stereo not given),–,–,–,–,41,–,32
O=C(NCCc1cccnc1)c1cc(COc2ccc(F)cc2Cl)on1,–,–,–,–,45.0,–,–
O/N=C/c1cc(Br)cc(Br)c1OCc1ccccc1,–,·,–,–,–,–,·
CCOC(=O)c1cc(/C(C)=N/OC(=O)c2ccc(Cl)cc2)on1,·,–,–,–,–,–,·
CCCc1nn(C)c2c1C(c1cccnc1)C(C#N)=C(N)O2 (stereo not given),–,·,–,–,41,–,–
COc1ccc(C2CC(=O)CC(=O)C2n2cncn2)cc1 (stereo not given),·,–,–,–,–,–,·
Cc1ccccc1NC(=S)N(Cc1ccccn1)Cc1ccccc1Cl,–,–,–,–,44.9,–,34.4
Cc1cc(C(=O)N2CC(C)CC(C)C2)c(C)o1 (stereo not given),–,·,–,–,–,·,·
COc1ccc(/C=N/c2c(-c3ccc(OC)cc3)nc3n2CCS3)cc1,–,–,–,–,40,–,–
CCc1ccc(/C=C(\C#N)C(=O)NC2CCS(=O)(=O)C2)cc1 (stereo not given),–,·,–,–,–,·,·
CCCCN(Cc1ccco1)C(=O)C1CCCN(c2ncnc3c2nc2n3CCCCC2)C1 (stereo not given),–,–,–,–,41,–,–
CC(/C=N/Nc1nc(C)cc(C)n1)=C\c1ccc(C(C)C)cc1,–,–,–,–,46.5,–,35.1
COc1cccc(N2CCN(C(=O)CCn3c(=S)[nH]c4cc5c(cc4c3=O)OCO5)CC2)c1,·,–,·,·,·,·,·
CCOc1ccc2cc(C#N)c(SCC(=O)N3CCOCC3)nc2c1,·,–,–,–,43,–,–
FC(F)(F)c1nnc2c(Sc3ccccn3)nc3ccccc3n12,·,–,–,–,55,–,35
CCc1ccc(N(C(=O)CNC(=O)c2ccco2)C(C(=O)NC2CCCC2)c2ccncc2)cc1 (stereo not given),–,–,–,–,–,–,·
Cc1cccc(C(=O)O/N=C/c2c(N3CCOCC3)n(C)c3ccccc23)c1,·,–,–,–,41,–,–
CCOC(=O)CSc1cc(C)c(C#N)c2nc3ccccc3n12,–,–,–,–,41,–,–
COc1ccc(NCc2nn(CC(=O)c3ccc(Br)cc3)c3[n+]2CCCCC3)cc1,–,–,–,–,–,–,·
Cc1nn(Cc2ccc(Cl)c(Cl)c2)c(C)c1NC(=O)c1sc2ccccc2c1Cl,–,·,–,–,41,–,41
COc1ccc(-c2nnc(NC(=O)c3ccccc3C)o2)cc1,–,–,–,–,–,–,·
COc1cccc(NC(=O)c2sc(NC(=O)c3ccncc3)nc2C)c1,–,·,–,–,–,–,·
COc1ccc(N2C(=O)CC(N3CCC(O)(c4cccc(C(F)(F)F)c4)CC3)C2=O)cc1 (stereo not given),–,–,–,–,43,–,33
C/C(=N/Nc1ccccc1[N+](=O)[O-])c1ccc(C)c([N+](=O)[O-])c1,–,–,–,–,–,–,·

# Screens as filed in PubChem BioAssay.
